# PINK1 modulator = changes PINK1 expression. PINK1 immunofluorescence, high-content cytometry, 24 h. Potency, µM (top dose mostly 76.6 µM), usual class: activators. 0.2% of 410,000 active; active = well fitted activation curve with a large enough effect; inconclusive = small, poorly fitted or top-dose-only effect; cell line not stated here; also: nearly all actives have a fitted effect of over 65% in size
#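 Stable cell line, 250 cells/well, 12 h attachment; compounds pinned at 5 concentrations, 24 h; CCCP control. Fixed with nuclear dye, primary antibodies 12 h at 10 degrees C, secondary plus cell stain; laser-scanning cytometer read.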
# MCF10A rereplic = DNA re-replication induction in MCF 10a cells; MCF 10A DNA re-replication, Hoechst nuclear intensity, 48 h; Potency, µM (highest dose often 46.1 µM), most hits filed as activators; 2.9% of 350,000 active; AID 624296; also: nearly all actives have a fitted effect of over 50% in size
# SW480 rerep = DNA re-replication induction in SW480 cells | Potency, µM (top dose mostly 46.1 µM), actives largely listed as activators | SW480 DNA re-replication, Hoechst DNA content imaging, 48 h | AID 624297 | 1.8% of 340,000 active; also: nearly all actives have a fitted effect of over 55% in size
#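 250 cells/well; 23 nL cpd via pin tool; 48 hr, 37 C, 5% CO2; Hoechst 40 min; imager read of total nuclear intensity, ex 405/em 500-530 nm.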
# KB-V1 cytotox = kills drug-selected multidrug resistant KB-V1 cells; KB-V1 MDR cells viability, CellTiter-Glo, 72 h; Potency, µM (doses to about 46.1 µM), usual class: cytotoxic; 3.4% of 400,000 active; also: nearly all actives have a fitted effect of over 60% in size
#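 Readout: CellTiter-Glo luminescence, 10 min after addition. Cells: KB-V1 MDR subline, 72 h at 37 degrees C with compound. Analysis: corrected, normalized data fitted to concentration-effect curves.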
# KB-3-1 cytotox = kills parental KB-3-1 adenocarcinoma cells; KB-3-1 viability, CellTiter-Glo ATP luminescence, 72 h; Potency, µM (top dose mostly 46.1 µM), most hits filed as cytotoxic; 1.4% of 400,000 active; also: nearly all actives have a fitted effect of over 60% in size
#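 Using CellTiter-Glo luminescence, growth of non-resistant KB-3-1 adenocarcinoma cells is assessed 72 h after pin-tool compound addition at 37 °C. Normalized responses across the concentration series yield fitted curves.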
# A number is an active result; – = inactive; ? = inconclusive; · = no result shown; [ ] = dose if it differs, or a comment. The list is not random: actives were taken first. Their share in the collection is about 6.7%. Unless noted, calls follow the shape of the dose curve; as a rule, active = well fitted curve in the direction sought with a large enough effect; inconclusive = small, poorly fitted or top-dose-only effect, or another doubt; inactive = no such curve, though single readings can be large; an effect the other way counts as inactive or inconclusive.
SMILES,PINK1 modulator,MCF10A rereplic,SW480 rerep,KB-V1 cytotox,KB-3-1 cytotox
CN(C(=O)COC(=O)/C=C/c1cccc([N+](=O)[O-])c1)C1CCS(=O)(=O)C1 (configuration not stated),–,–,–,–,?
COc1ccc(Oc2ccc(/C=C/C(=O)c3ccc(O)cc3)cc2[N+](=O)[O-])cc1,–,2.91µM,7.31µM,?,–
CN(C)C(CNS(=O)(=O)c1ccc(Cl)cc1F)c1ccco1 (configuration not stated),–,–,–,18.4µM,–
COc1ccccc1CN1CCC(n2cc(C(=O)N3CCCCC3)nn2)CC1,–,·,·,·,·
CN(C)CCN1CCN(C2CN(Cc3ccc([N+](=O)[O-])cc3)S(=O)(=O)C2)CC1 (configuration not stated),–,·,·,–,–
CCN(CC)S(=O)(=O)c1ccc(N2CCCC2)c(NC(=O)Cc2cc(OC)c(OC)c(OC)c2)c1,–,–,–,?,–
COc1ccc(S(=O)(=O)N2CCCCCC2)cc1C(=O)N(C)Cc1ccc(F)cc1,–,–,–,–,–
Oc1c(Br)cc(C=Nc2ccc3nc(-c4ccccc4)[nH]c3c2)c(O)c1Br,–,20.6µM,?,–,–
Cn1c(CN2CCOCC2)nc2cc(NC(=O)COc3ccccc3)ccc21,–,–,–,16µM,–
Cc1[nH]n(-c2ccc(Cl)cc2)c(=O)c1C(=O)c1ccccc1,–,4.6µM,–,13µM,13µM
Cc1cccc(N2CCN(C(=S)c3ccc([N+](=O)[O-])cc3)CC2)c1,–,–,–,–,–
O=C(COc1ccccc1Cl)NCC1(N2CCOCC2)CCCCC1,–,·,·,·,·
Cc1[nH]c2ccccc2c1/C=C/c1ccnc2ccccc12,·,·,·,7.31µM,8.2µM
O=C(CCl)NCc1c(Cl)cccc1-n1cccc1,–,18µM,–,–,–
COc1ccc(S(=O)(=O)NCC(c2ccc3c(c2)OCO3)N2CCN(C)CC2)cc1OC (configuration not stated),–,–,–,–,–
COc1ccc(-c2cc(-c3ccccc3)nc(NN)n2)cc1OC,–,–,?,–,–
NCCOc1ccc(C23CC4CC(CC(C4)C2)C3)cc1,–,4.11µM,–,?,?
CCCC(=O)Nc1nn(C)c2nc3c(C)cccc3cc12,–,?,?,–,–
Cc1ccc2c(CNCc3cccs3)c(C(=O)O)n(Cc3ccc(F)cc3)c2c1,–,·,·,–,11.6µM
Cc1c(C(=O)NCCc2cccnc2)cnn1-c1nccc(-c2ccccc2F)n1,–,·,·,·,·
CC(C)(C)c1ccc(-c2nnc(NC(=O)Nc3ccc4ccccc4c3)s2)cc1,·,·,·,–,?
CC(C)COc1ccc(C(=O)OCC(=O)N(C)CC(=O)Nc2ccc(F)cc2)cc1,–,–,–,?,–
CC(C)C[C@H]1CNC(=S)N1C[C@H]1CCCN1C[C@H](Cc1ccccc1)N1C[C@H](Cc2ccc(O)cc2)N(CC2CCCCCC2)C1=S,–,·,·,?,?
COc1cc(C2CC(=O)N(Cc3cccc(F)c3)c3ccccc3S2)cc(OC)c1OC (configuration not stated),–,·,·,16µM,?
Oc1ccc2ccccc2c1C=NNc1ccccn1,–,?,7.3µM,0.52µM,?
SMILES,PINK1 modulator,MCF10A rereplic,SW480 rerep,KB-V1 cytotox,KB-3-1 cytotox
COc1cccc(NC2=Nc3cccc4cccc2c34)c1,–,–,–,13µM,–
CCOC(=O)CSC1=C(C#N)C(c2ccc(C)o2)CC(=O)N1 (configuration not stated),–,?,0.82µM,?,0.58µM
CCOC(=O)n1c(=O)n(C)c2ccc(Cl)cc21,–,–,–,8.2µM,?
COc1ccc(N2CCN(CCCn3cnc4c(OC)ncnc43)CC2)cc1,–,·,·,–,–
O=c1[nH]c2cc3c(cc2cc1C(c1nnnn1Cc1ccccc1)N1CCCCCC1)OCCO3 (configuration not stated),–,?,21µM,?,?
C=C1[C@@H](O)[C@H](Cc2ccccc2)N(Cc2ccccc2Br)S1(=O)=O,–,20.6µM,–[9.22 µM],?,?
c1ccc2c(c1)c1c(c3ccccc32)CN2CCCC2C1 (configuration not stated),–,?,18.4µM,16.4µM,?
CC(C)N(c1ccccc1)c1ccc(NC(=S)NCCN(C)C)cc1,–,?,?,–,?
O=C(CN1CCN(S(=O)(=O)c2ccc(F)cc2)CC1)Nc1ccc(F)cc1F,–,–,–,–,–
COc1ccc(CCN2C(=O)NC(NC(=O)CCc3ccccc3)(C(F)(F)F)C2=O)cc1OC (configuration not stated),–,–,–,21µM,–
COc1cccc(CNC(=O)CCCn2nc(C)n3c(cc4sccc43)c2=O)c1,–,–,–,?,–
O=c1c2cc(N3CCOCC3)ccc2[nH]c(=S)n1Cc1ccccc1Cl,–,23.1µM,?,–,–
O=C(N/N=C/c1cccs1)c1n[nH]c2c1CCCC2,–,?,?,?,?
CCCn1c(=O)c(C(=O)NNS(=O)(=O)c2ccc(NC(=O)OC)cc2)c(O)c2ccccc21,–,?,?,–,–
Cc1c2ccccc2c(C)c2c1ccc1ccccc12,–,?,1.8µM,–,–
Cc1ccccc1NC(=O)c1ccc(CN2CCC(Cc3ccccc3)CC2)cc1,–,?,?,15µM,?
Cc1cc(C(=O)N(C)Cc2ccc(Br)cc2)no1,–,–,–,–,–
CCn1nc(NC(=O)C(C)(C)C)c2cc3cccc(C)c3nc21,–,6.5µM,?,–,–
Cc1ccc(C)c(N2CCN(CCCNC(=O)c3cnn(-c4ccc(F)cc4)c3C3CCN(C(=O)OC(C)(C)C)CC3)CC2)c1,–,·,·,–,–
CN(C)c1ccc(-c2cncnc2-n2ccnc2)cc1,–,·,·,·,·
O=C(NCC(c1cccnc1)N1CCN(c2ccccc2F)CC1)C(=O)Nc1ccc(F)cc1F (configuration not stated),–,·,·,–,–
Cc1ccc(-n2c(=O)c3ccccc3n(CC(=O)Nc3cccc(C(F)(F)F)c3)c2=O)cc1,–,·,·,?,–
CC(=O)c1ccc(NC(=O)CN2C(=O)/C(=C/C=C/c3ccccc3)SC2=S)cc1,–,10.3µM,–,–,–
CC1CCCCN1C(=O)COC(=O)CSc1ccc(C(N)=O)cc1[N+](=O)[O-] (configuration not stated),–,?,6.51µM,–,–
COc1cccc2[nH]c3c(=O)[nH]cnc3c12,–,–,–,?,–
COC(=O)C1(C)COP(=O)(NC23CC4CC(CC(C4)C2)C3)OC1 (configuration not stated),–,–,–,18.4µM,–
Oc1ccccc1C1OCC2(CO1)COC(c1ccccc1O)OC2 (configuration not stated),–,–,–,–,?
COc1cc(-c2nc(-c3ccc(NC(=O)c4ccc(Br)o4)cc3)no2)cc(OC)c1OC,–,5.17µM,–,?,–
O=C(N/N=C/c1ccc(Cl)cc1Cl)c1n[nH]c2c1CCCC2,–,?,?,?,5.17µM

# Bioassay records from PubChem.
